# Data taken from PubChem BioAssay (EPA / NIEHS).
# The source made the active and inactive calls. How the source made its calls: active means hit-call score of the fitted dose curve at least 0.9, where 1 is the maximum; inactive means score below 0.9.
# Assay: CCTE_Shafer_MEA_dev_per_burst_interspike_interval: CCTE's Neural Network Formation Assay for Burst Interspike Interval, Shafer Lab (AID 2284044);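 further: mean spike spacing inside bursts as AUC over recordings on days 5 7 9 12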
# Description: CCTE_Shafer_MEA_dev assay is conducted using Axion Biosystems 48 well microelectrode array (MEA) plates and Maestro recording system. Each well of the MEA plate contains a grid of 16 microelectrodes embedded in the culture surface. Electrically active cells, such as neurons, can be cultured over the electrodes, and electrical activity in these cells can be recorded extracellularly. The spontaneous firing of neurons is captured from each electrode on a microsecond timescale providing both temporally and spatially precise data. […] The CCTE_Shafer_MEA_dev assay uses primary cultures of rat cortical neurons. Recordings are made on days post-plating 5, 7, 9 and 12. As these cultures mature over time, neural networks develop functional activity and form cohesive networks in which electrical activity can be highly coordinated. CCTE_Shafer_MEA_dev_per_burst_interspike_interval is 1 of 19 assay components of the CCTE_Shafer_MEA_dev assay. It measures the average time interval between spikes (action potential firings) within a single-electrode burst (temporally-clustered group of spikes) during a recording in a microelectrode array (MEA) using Axion Biosystems Maestro 768 channel amplifier with the AxIS adaptive spike detector. The mean inter-spike interval within bursts is averaged across the actively bursting electrodes to report a well-mean value. To collapse across multiple recordings made on days post-plating 5, 7, 9 and 12, the trapezoidal area-under-the-curve of the component is calculated.Data from the assay component CCTE_Shafer_MEA_dev_per_burst_interspike_interval was analyzed into 1 assay endpoint. This assay endpoint, CCTE_Shafer_MEA_dev_per_burst_interspike_interval, was analyzed in the negative analysis fitting direction relative to DMSO as the negative control and baseline of activity. Using a type of functional reporter, gain or loss-of-signal activity can be used to understand electrical activity.
# On the day prior to culture, each well was coated thoroughly with 150 uL of 0.05% polyethyleneimine (PEI, Sigma Cat P3143) in 50 mM HEPES (Sigma Cat H7523) at a pH of 8. The plate was incubated at 37C for one hour. PEI was rinsed out with 500 uL of sterile water three times. Plates were stored at 4C until the day of culture. This culture was plated at a seeding density of 1.5 x 10^5 cells/well on a 48-well MEA plate, prepared as described above. Cells were administered via a 25 uL media/laminin ([…]; Sigma Cat L2020-1MG) drop directly onto the microelectrode array, as adding the cells with the laminin results in better attachment than pre-coating with laminin. After 2 hours, an additional 475 uL of cortical media was added and the cells returned to the incubator. Exposure starts at day 0 of plating and is continued over twelve days of network development until the experiment is terminated. Cells are fed with fresh medium on DIV 5 and 9, following the recordings on those days. The entire volume of media in the well is exchanged and any vehicle or compound treatment is renewed. Complete details are found in OP-NHEERL/ISTD/SBB/TJS/2015-03-r0 (available on request, email shafer.tim@epa.gov). Measurement of the electrical activity is non-invasive, and recordings can be made from the same plate over multiple different days of the culture. In cortical neurons, this allows for the measurement of extracellular action potentials over the period during which networks form in the MEA plate.
row,SMILES,outcome
1,O=C(O)C(F)(F)C(F)(F)C(F)(F)OC(F)(F)F,inactive
2,NC(=O)C(F)(F)C(F)(F)C(F)(F)C(F)F,inactive
3,OCC(F)(F)C(F)(F)C(F)(F)CO,inactive
4,C=CC(=O)OCC(F)(F)C(F)(F)C(F)(F)COC(=O)C=C,inactive
5,NC(=O)C(F)(F)C(F)(F)C(F)(F)F,inactive
6,C=CC(=O)OCCC(F)(F)C(F)(F)C(F)(F)C(F)(F)F,inactive
7,CO[Si](C)(CCC(F)(F)C(F)(F)C(F)(F)C(F)(F)C(F)(F)C(F)(F)F)OC,inactive
8,OC(O)C(F)(F)C(F)(F)F,inactive
9,OCC(O)CC(F)(F)C(F)(F)C(F)(F)C(F)(F)F (centres undefined),inactive
10,CCN(CCO)S(=O)(=O)C(F)(F)C(F)(F)C(F)(F)C(F)(F)C(F)(F)C(F)(F)C(F)(F)C(F)(F)F,inactive
11,OCCCCC(F)(F)C(F)(F)C(F)(F)C(F)(F)F,inactive
12,NC(O)(C(F)(F)F)C(F)(F)F,inactive
13,O=S(=O)(O)CCC(F)(F)C(F)(F)C(F)(F)C(F)(F)C(F)(F)C(F)(F)C(F)(F)C(F)(F)F,inactive
14,FC(F)(F)C(F)(F)C(F)(F)C(F)(F)C(F)(F)C(F)(F)C(F)(F)CCI,inactive
15,OCC(F)(F)C(F)(F)C(F)(F)C(F)(F)C(F)(F)C(F)(F)C(F)(F)C(F)(F)CO,inactive
16,NC(=O)C(F)(F)C(F)(F)C(F)(F)C(F)(F)C(N)=O,inactive
17,O=S(=O)(O)CCC(F)(F)C(F)(F)C(F)(F)C(F)(F)F,inactive
18,CNS(=O)(=O)C(F)(F)C(F)(F)C(F)(F)C(F)(F)C(F)(F)C(F)(F)C(F)(F)C(F)(F)F,inactive
19,OCC(F)(F)C(F)(F)C(F)(F)C(F)(F)C(F)(F)C(F)(F)CO,inactive
